From PubChem BioAssay
MEP2 TOR yeast: modulators of TOR pathway MEP2-GFP in S. cerevisiae; S. cerevisiae MEP2-GFP strain, flow cytometry GFP, 3 h; 100% = DMSO control level; GFP response vs DMSO, % at 10 µM; actives 0.51% (n = 330,000);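 active means GFP response versus DMSO above a set limit, roughly screen mean plus 3 SD, cut at about 180% in these data; inconclusive means fewer than 70 cells counted for a yeast strain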;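 further: median GFP fluorescence of the barcode-gated MEP2-GFP cells per well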
RPL19A TOR yeast: alters RPL19A-GFP fluorescence in TOR pathway yeast screen | S. cerevisiae RPL19A-GFP strain, flow cytometry, 3 h; active compounds read low | percent response vs DMSO, % at 10 µM | actives 0.3% (n = 330,000) | AID 2025;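 active means percent response vs DMSO below 50%; inconclusive means fewer than 70 events counted for the yeast strain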;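 further: median channel GFP fluorescence of the barcoded RPL19A-GFP strain; lower means less RPL19A-GFP as with rapamycin TOR inhibition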
Efflux pump inh: antifungal efflux pump inhibition, Nile Red retention | inhibition, % at 10 µM | S. cerevisiae Candida pump triplex | AID 485275 | actives 0.44% (n = 330,000);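 active means plate passing quality check with inhibition over a set limit, or well fluorescence over plate mean plus 4 SD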;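 further: Nile Red retained in pooled yeast measured as flow cytometry median fluorescence; higher means more Nile Red kept so more efflux inhibition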
CIT2 TOR yeast: yeast TOR pathway CIT2-GFP modulation | S. cerevisiae CIT2-GFP strain, flow cytometry, 3 h; 100 means same as DMSO wells | GFP response vs DMSO, % at 10 µM | actives 0.065% (n = 320,000) | AID 2029;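 active means GFP response relative to DMSO above a set limit, near the screen mean plus 3 SD, cut at about 150% in these data; inconclusive means Fewer than 70 cells measured for a yeast strain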;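 further: ratio of well median GFP fluorescence to mean of DMSO wells on the plate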
LAP4-GFP MLPCN: alters LAP4-GFP fluorescence in TOR pathway yeast screen; S. cerevisiae LAP4-GFP multiplex, flow cytometry GFP, 3 h; median GFP as percent of DMSO wells; GFP response vs DMSO, % at 10 µM; actives 0.34% (n = 320,000); AID 2023;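 active means GFP response vs DMSO above a set limit, about the screen mean plus 3 SD, cut at about 150% in these data; inconclusive means under 70 cell events counted for the yeast strain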
AGP1 TOR yeast: yeast TOR pathway AGP1-GFP modulation; GFP response vs DMSO, % at 10 µM; actives 0.02% (n = 320,000); S. cerevisiae AGP1-GFP multiplex flow cytometry, 3 h; GFP as percent of DMSO wells; AID 2066;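 active means GFP response relative to DMSO above a set limit, near screen average plus 3 SD, cut at about 150% in these data; inconclusive means fewer than 70 cells counted for the yeast strain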;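 further: median GFP channel fluorescence of the gated AGP1 strain per well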
Numbers stand for hits; n = inactive; u = inconclusive; x = no result given; ! = a repeat was not active; [ ] = another dose, or the depositor's remark. Compounds with a hit are over-represented: about 1.3% of the library has one in this group of screens.

SMILES | MEP2 TOR yeast | RPL19A TOR yeast | Efflux pump inh | CIT2 TOR yeast | LAP4-GFP MLPCN | AGP1 TOR yeast
CCn1c(=O)c2c(nc(SCC(=O)N3CCCC(C)C3)n2C)n(C)c1=O (configuration not stated) | n | n | n | n | n | n
COc1cccc(C(=O)N2CCN(C(=O)c3cccc(F)c3)CC2)c1 | n | n | n | n | n | n
COc1ccccc1NC(=O)CSc1nc2ccccc2nc1N1CC(C)OC(C)C1 (configuration not stated) | n | n | n | n | n | n
CCc1cc2c(-c3ccccc3)cc(=O)oc2cc1OCC(=O)NCC1CCC(C(=O)O)CC1 (configuration not stated) | n | n | n | n | n | n
COC(=O)c1ccc2c(c1)c(-c1ccccc1)c(-c1ccccc1)n2C | x | x | n | x | x | x
COc1ccccc1COC(=O)c1ccc(S(=O)(=O)N2CCOCC2)cc1 | n | n | n | n | n | n
Cc1c(/C=N/NC(N)=O)c2ccccn2c1C(=O)c1ccc(F)cc1 | n | n | n | n | n | n
Cc1ccc(-n2c(=O)[nH]c3c(C(N)=O)nc(C(C)C)nc32)cc1 | n | n | n | n | n | n
CCCCC1(C)OC(=O)C(=Cc2ccc(-c3ccc(Cl)c(C(=O)O)c3)o2)C(=O)O1 (configuration not stated) | n | n | n | n | n | n
O=C1/C(=C\c2ccccn2)SC(=S)N1Nc1ncc(C(F)(F)F)cc1Cl | n | n | n | n | 151.6 | n
CC(C)(C)C(=O)Nc1ccc(S(=O)(=O)N2CCC(c3nc4ccccc4[nH]3)CC2)cc1 | n | n | n | n | n | n
COc1ccc(CNS(=O)(=O)c2c(C)[nH]c(C)c2C(=O)N2CCCCC2)cc1 | n | n | n | n | n | n
CCc1ccccc1N(C)S(=O)(=O)c1cc(-c2cc(C)no2)ccc1OC | n | n | n | n | n | n
N#CC12COC3(CCCCC3C1(C#N)C#N)OC2=N (configuration not stated) | 182[may fluoresce violet] | 48[may fluoresce violet] | n | u | n | u
O=C(c1cc(-c2ccccc2)nc2ccccc12)N1CCN(C2CCS(=O)(=O)C2)CC1 (configuration not stated) | n | n | n | n | n | n
Cc1onc(-c2ccccc2Cl)c1C(=O)Nc1cccc2cccnc12 | 355[may fluoresce violet] | 16[may fluoresce violet] | n | u | n | u
Cc1cccc(N2CCN(C(=O)COc3ccc4ccc(=O)oc4c3)CC2)c1C | n | 41.8[may fluoresce violet] | n | u | n | n
COc1ccc(C2=CC(=O)C[C@H](c3ccc(F)cc3)C2)cc1OC | n | n | n | n | n | n
CCC(C)c1c(O)nc(SCC(=O)N2CCCCCC2)[nH]c1=O (configuration not stated) | n | n | n | n | n | n
CC(C)c1cc(NC(=O)C(C)(C)C)cc(C(C)C)c1O | 202.2[may fluoresce violet] | n | n | u | n | n
CCn1c(O)c(N=NC(=O)CNc2cccc(C)c2)c2ccccc21 | 525.5[may fluoresce violet] | n | n | u | n | n
N#Cc1ccccc1Cn1cc(/C=C/[N+](=O)[O-])c2ccccc21 | n | n | n | n | 156 | n
c1ccc(-c2nc(N3CCN(c4ccccc4)CC3)nc(-n3ccnc3)n2)cc1 | 243.5[may fluoresce violet] | n | n | u | n | n
Cc1ccc2ccc3cccnc3c2n1 | n | n | n | n | n | n
COCc1nnc(NC(=O)C2CCN(C(=O)c3ccco3)CC2)s1 | 968[may fluoresce violet] | n | n | u | n | n
SMILES | MEP2 TOR yeast | RPL19A TOR yeast | Efflux pump inh | CIT2 TOR yeast | LAP4-GFP MLPCN | AGP1 TOR yeast
N#Cc1c(NC(=O)/C=C/C(=O)O)sc2c1CCN(Cc1ccccc1)C2 | 367[may fluoresce violet] | 23[may fluoresce violet] | n | u | n | u
CC1CCCN(CCCNC(=O)C2CCN(S(=O)(=O)N3CCC4(CC3)OCCO4)CC2)C1 (configuration not stated) | n | 47.1 | n | n | n | n
O=C(NC1CCN(C(=O)Nc2ccc(F)cc2)CC1)c1cccc(F)c1 | 199.7[may fluoresce violet] | 30.1[may fluoresce violet] | n | u | n | u
COc1ccccc1C(=O)NC(=Nc1nc2ccccc2o1)NC(=O)c1ccccc1OC | n | n | n | x | n | n
Cc1onc(-c2ccccc2)c1-c1nnc(CN2CCN(S(=O)(=O)c3ccccc3F)CC2)o1 | n | n | n | n | n | n
COc1cc(S(=O)(=O)N2CCOCC2)ccc1NC(=O)c1cc2c(s1)CCC2 | 233.4[may fluoresce violet] | 38.8[may fluoresce violet] | n | u | n | n
Cc1cc(Cl)ccc1OCC(=O)N/N=C/c1ccncc1 | n | n | n | n | n | n
Cc1cc(NC(=O)c2ccno2)no1 | n | n | n | 156[may fluoresce green] | n | n
CC(C)N(Cc1cc2ccccc2[nH]c1=O)C(=O)c1cccc([N+](=O)[O-])c1 | 318.7[may fluoresce violet] | 44.0[may fluoresce violet] | n | u | n | u
COc1ccc(CNC(=O)C(=O)NCC2OCCN2S(=O)(=O)c2ccc(F)cc2)cc1 (configuration not stated) | n | n | n | n | n | n
O=C(COc1ncnc2ccccc12)N1CCOCC1 | n | n | n | n | n | n
CCOC(=O)c1ccc(N2CN(C3CCCCC3)CNC2=S)cc1 | 237.0[may fluoresce violet] | 30.9[may fluoresce violet] | n | u | n | u
Cc1ccc(SC(=O)c2c(C)noc2-c2cc(C)on2)cc1 | n | n | n | n | 155.4 | n
COc1c(O)c(=O)n2c3ccccc3c3ccnc1c32 | 211[may fluoresce violet] | 24[may fluoresce violet] | n | u | n | n
COc1ccc(NC(=S)Nc2cccc(S(=O)(=O)N3CCCCC3)c2)cc1 | 259.0[may fluoresce violet] | 22.6[may fluoresce violet] | n | u | n | u
CSc1ccc(C#N)cc1NC(=O)c1cccnc1Cl | 335.9[may fluoresce violet] | 44.8[may fluoresce violet] | n | u | n | u
Fc1ccccc1-c1nc(NCCCN2CCOCC2)c2ccccc2n1 | 207.6 | n | n | n | n | n
Oc1nc(Nc2ccc(F)cc2)sc1/C=C1\C=Nc2ccccc21 | n | n | n | n | n | n
Cc1cc([N+](=O)[O-])ccc1NC(=S)NC1CCCC1 | n | n | n | n | n | n
CC(C)[C@H](NS(=O)(=O)c1ccccc1)C(=O)OCC(=O)Nc1cccc(S(N)(=O)=O)c1 | n | n | n | n | n | n
Cc1cccn2c(=O)c3cc(C(=O)NC(C)c4ccccc4)c(=N)n(CCCn4ccnc4)c3nc12 (configuration not stated) | 270[may fluoresce violet] | n | n | u | n | n
Nc1ccc(C(=O)O)c(O)c1 | n | u | n | n | 384.1![may fluoresce red] | n
CCCCN(C(=O)C(C)(C)Oc1ccc(Cl)cc1)c1c(N)n(CCC)c(=O)[nH]c1=O | n | n | n | n | n | n
COc1ccc(S(=O)(=O)N2CCOCC2)cc1Cl | 298.9[may fluoresce violet] | n | n | u | n | n
COc1ccccc1NC(=O)CSc1nn2c(=O)c(C)nnc2s1 | n | n | n | n | n | n
Cc1c(Br)c(O)c(Br)c2sc(=O)oc12 | n | 48 | n | n | 177 | n
